Screening results (PubChem)
Eya2 inh = inhibitors of human Eya2 phosphatase activity | AID 488837 | hit rate 0.006% among 330,000 | O00167 | recombinant Eya2, OMFP fluorescence dephosphorylation (OMFP is methylfluorescein phosphate) | Potency, µM (highest dose often 76.9 µM), for the others: top-dose activity, negative = inhibition, usual class: inhibitors; note: potency is the fitted concentration of half-maximal effect
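Eya2 (0.2 uM) preincubated 10 min at ambient with compound, then OMFP substrate added at 50 uM; 10 min reaction in 50 mM HEPES pH 7.5, 50 mM NaCl, 5 uM MgCl2, 0.05% BSA, 1 mM DTT. Fluorescence read at Ex 485/Em 525 nm.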
Six1-Eya2 inh = inhibitors of human Six1/Eya2 interaction; AlphaScreen GST-Six1/His-Eya2 binding, biochemical; stronger effect = lower value; hit rate 0.56% among 360,000; Q15475+O00167; activity change, % (test concentration not listed); in the data active = activity change below about -65%; inconclusive = mostly about -30% to -63%
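Compounds are tested against tagged Six1 and Eya2 proteins bridged by glutathione donor and nickel acceptor beads; after a one-hour incubation at 37 °C without light, AlphaScreen emission is recorded.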
CtBP-E1A blk = CtBP/E1A binding inhibition | AlphaScreen GST-E1A/His-CtBP binding, 1536-well; stronger effect = lower value | activity change, % (concentration not given with the values) | hit rate 0.49% among 340,000; in the data active = activity change below about -65%; inconclusive = mostly about -30% to -63%
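Homogeneous bead-based format: GST-tagged E1A captured on glutathione donor beads, His-tagged CtBP on nickel acceptor beads; compounds precede bead addition by 2 h at 37 °C.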
GALK inhibitor = inhibitors of human galactokinase | P51570 | Purified GALK, Kinase-Glo residual ATP luminescence | Potency, µM (top dose mostly 57.5 µM), for inactives: at the top dose activity change, negative = inhibition, most hits filed as inhibitors | hit rate 0.007% among 270,000 | AID 1868; note: potency is the fitted concentration of half-maximal effect
Target sequence (P51570 whole entry, looked up): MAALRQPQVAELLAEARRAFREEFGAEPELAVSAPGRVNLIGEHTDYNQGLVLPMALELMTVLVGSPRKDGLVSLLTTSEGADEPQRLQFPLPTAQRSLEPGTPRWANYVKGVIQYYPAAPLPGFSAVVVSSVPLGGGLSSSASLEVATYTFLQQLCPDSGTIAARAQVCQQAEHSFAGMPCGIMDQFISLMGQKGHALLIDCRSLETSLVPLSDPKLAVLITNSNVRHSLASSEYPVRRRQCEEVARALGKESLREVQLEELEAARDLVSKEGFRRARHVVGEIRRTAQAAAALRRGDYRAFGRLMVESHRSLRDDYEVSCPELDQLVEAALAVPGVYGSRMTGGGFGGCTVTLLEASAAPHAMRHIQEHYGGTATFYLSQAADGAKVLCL
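The enzyme phosphorylates galactose (100 uM) using ATP (35 uM); inhibition is detected as higher residual ATP, quantified by bioluminescence after 1 h reaction at room temperature, pH 8.0.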
TrxR1 substrate = rat thioredoxin reductase 1 substrate activity | O89049 | purified TrxR1 substrate turnover, NADPH consumption readout | Potency, µM (highest dose often 114 µM), inactives show at the top dose activity change, negative = substrate turnover | hit rate 0.01% among 390,000 | AID 588456; note: potency is the fitted concentration of half-maximal effect; nearly all actives have a fitted effect of over 50% in size
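Rat TrxR1, dispensed at 90 nM, was prereduced with 400 uM NADPH (final) for 5 min at ~22 deg C, then incubated with compound 15 min before 400 uM selenite. A first-read NADPH fluorescence drop versus no-compound background flagged substrates.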
TrxR1 inh = inhibitors of rat thioredoxin reductase 1. recombinant rTrxR1, NADPH fluorescence consumption, selenite substrate. Potency, µM (top dose mostly 114 µM), inactives show top-dose activity change, negative = inhibition, usual class: inhibitors. hit rate 1% among 390,000; note: potency is the fitted concentration of half-maximal effect; nearly all actives have a fitted effect of over 65% in size
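Rat TrxR1 (90 nM in the dispensed reagent) was pre-reduced with 400 uM NADPH for 5 min at room temperature, then incubated with compound for 15 min. After 400 uM selenite was added, NADPH fluorescence (Ex 340/Em 450 nm) was followed for 8 min.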
* marks the source's active call; other numbers are inactive results; ? = inconclusive; . = no result shown; ! = not confirmed by another sample; [ ] = remark or other dose. Shown are actives, neighbours in structure and some others; about 1.5% of the full set was active somewhere. Unless noted, calls come from the whole dose curve; as a rule, active = well fitted curve in the direction sought with a large enough effect; inconclusive = small, poorly fitted or top-dose-only effect, or another doubt; inactive = no such curve, though single readings can be large; an effect the other way counts as inactive or inconclusive. % is set by controls: 0 for no effect and ±100 for the full control effect.

SMILES | Eya2 inh | Six1-Eya2 inh | CtBP-E1A blk | GALK inhibitor | TrxR1 substrate | TrxR1 inh
Fc1ccc(CNc2nc(-c3ccccc3)cc(C(F)(F)F)n2)cc1 | . | . | . | . | 6% | 40%[2.29 µM]
Cc1cccc(C(=S)N2CCOCC2)n1 | 3% | -2 | 1 | . | 2% | 24%
Cn1c(=O)cc(SCC(=O)NCc2ccc(F)cc2)c2cc(Cl)ccc21 | . | . | . | . | 9% | 39%
O=C(O)/C=C/S(=O)(=O)c1ccc2ccccc2c1 | -1% | -11 | 6 | 3% | 7% | 11µM*
COC(=O)C1=C(C)N(c2cccc3ccccc23)C(=O)C1 | -16% | -5 | -1 | 0% | 0% | 25µM*
Cc1[nH]c(=O)[nH]c(=O)c1/C=N/NC(=O)[C@H](C)N | ? | -66* | -30 | 1% | 10% | 1%
O=C1C=CC(=O)N1c1cccc2cccnc12 | . | -29 | 0 | . | 13% | 56µM*
COc1ccc(Br)cc1/C=N/NC(=O)c1cccnc1 | 2% | 9 | 0 | 2% | -5% | 10%
CCc1cccc(NC(=O)CSC2=NS(=O)(=O)c3ccccc32)c1 | 7% | 6 | -20 | 2% | 3%[57.1 µM] | 3.2µM*
CC(C)NC(=O)C1CCN(c2nc3ccccc3nc2C(F)(F)F)CC1 | . | . | . | . | 5%[57.1 µM] | 19%[57.1 µM]
O=C(/C=C/c1cccc([N+](=O)[O-])c1)c1ccc([N+](=O)[O-])o1 | . | 1 | 1 | . | -5% | 1.1µM*
CC1(C)CCC(=NNC(N)=S)CC1 | . | 5 | -15 | . | 1% | -3%
Oc1ccc2ccccc2c1/C=N/Nc1nnc(-c2ncc[nH]2)c2ccccc12 | 6% | -67* | -73* | 0% | -8% | -11%
C/C(C/C(C)=C1/SC(=S)NC1=O)=C1\SC(=S)NC1=O | 10% | -71* | ? | -19% | -7%[57.1 µM] | ?
CNc1cccc2c1C(=O)c1ccccc1C2=O | 2% | -87* | -3 | 3% | -3% | -7%
Cc1ccc(NC(=O)CN2C(=O)N/C(=C/c3ccc(C)o3)C2=O)cc1 | -5% | 8 | 5 | . | -7% | ?
COc1ccccc1-c1nc2c(c(SCC(=O)Nc3ccccc3F)n1)Cc1c(CO)cnc(C)c1O2 | . | . | . | . | -10% | -6%
Cc1ccn2c(=O)cc(COc3ccc(NC(=O)COc4ccc(C)c(C)c4)cc3)nc2c1 | . | . | . | . | 7%[57.1 µM] | 22%[57.1 µM]
c1cc(C(c2nnnn2C2CCCC2)N2CCOCC2)ccn1 (stereo not given) | 6% | 3 | 6 | 1% | 7% | 14µM*
CSc1nc(Nc2ccc(C)cc2)c(C#N)c(-c2ccccc2)n1 | . | . | . | . | 9% | 33%
COc1ccccc1C(=O)Nc1cccc(OCc2cc(=O)n3ccccc3n2)c1 | . | . | . | . | 0%[57.1 µM] | 12%[57.1 µM]
Cc1cc(S(=O)(=O)N2CCOCC2)ccc1OCC(=O)NCc1ccco1 | 1% | 1 | -3 | -1% | -4%[57.1 µM] | -8%[57.1 µM]
COc1cccc(-n2cc(C(=O)Nc3cc(C)c(Cl)cc3OC)c3ccccc3c2=O)c1 | . | . | . | . | -5% | -2%
CCc1ccc2[nH]c3nc(N/N=C/c4ccc(O)cc4O)nnc3c2c1 | -3% | ? | -81* | -9% | -4% | 15%
COc1ccc(/C=C/C(=O)c2ccc([N+](=O)[O-])o2)cc1 | 9% | 2 | 3 | . | -3% | ?
SMILES | Eya2 inh | Six1-Eya2 inh | CtBP-E1A blk | GALK inhibitor | TrxR1 substrate | TrxR1 inh
O=C1C=CC(=O)N1c1ccc2c(c1)C(NC(=O)C(F)(F)F)c1ccccc1-2 (stereo not given) | . | 0 | -1 | . | 4% | 1.8µM*
CCOC(=O)C1CCN(C(=O)Cn2nc(C)n3c(cc4sccc43)c2=O)CC1 | . | . | . | . | -3% | 12%
O=[N+]([O-])c1cc(Cl)ccc1Nc1ccccc1 | -6% | -78* | . | -1% | -4% | 4%
COc1ccc(S(=O)(=O)n2oc(=O)cc2-c2ccccc2)cc1 | 14% | -90* | -73* | -1% | -3% | ?
COC(=O)C1Cc2ccccc2CN1C(=O)CCl (stereo not given) | 5% | -6 | -16 | 1% | 7%[57.1 µM] | 14µM*
Cc1ccc(-c2ccc(/C=C3\C(=O)ON=C3c3ccccc3)o2)c([N+](=O)[O-])c1 | -13% | -3 | -2 | -8% | -8%[57.1 µM] | 11µM*
Cc1sc2c(c1C)c(=O)n(-c1ccc(Cl)cc1)c(=O)n2Cc1c(F)cccc1Cl | . | . | . | . | 5% | 34%
COc1cc(NC(=O)CCCN2C(=O)CCn3nc(-c4cn(C)c5ccccc45)cc32)cc(OC)c1 | . | . | . | . | 0%[57.1 µM] | 4%[57.1 µM]
CN1CCN(C(c2ccccn2)c2cc(Cl)c3cccnc3c2O)CC1 (stereo not given) | 6% | -89* | . | 13% | -7% | ?
Cc1noc(NS(=O)(=O)c2ccc(N/C=C\C(=O)c3ccc4c(c3)OCO4)cc2)c1C | -7% | -68* | -75* | 3% | -8% | ?
O=C(O)c1ccccc1Nc1cc(Cl)c2nonc2c1[N+](=O)[O-] | 0% | ? | -9 | 2% | -14% | 1.6µM*
CN(C(=O)/C=C/c1ccco1)c1ccccc1C(=O)O | 15% | -12 | 1 | 7% | -2% | 28µM*
COc1ccccc1-c1nc(S(=O)(=O)c2ccccc2)c(N2CCCCC2)o1 | 2% | -3 | -3 | -2% | 7% | 0.89µM*
CCc1ccc(Nc2cc(C)nc3nc(Cc4ccc(Cl)cc4)nn23)cc1 | . | . | . | . | -6% | 11%
COc1cc(NC(=O)CN2C(=O)COc3ccc(S(=O)(=O)N4CCCCC4)cc32)cc(OC)c1 | 5% | ? | -73* | -1% | 2% | 21%
CN1/C(=C\C(=S)NC(=O)c2cccc(Br)c2)C(C)(C)c2ccccc21 | -5% | -73* | -70* | 0% | -7% | -7%
O=C(/C=C/c1ccco1)Nc1cc(Cl)ccc1C(=O)O | 8% | 0 | 1 | . | -19% | 13µM*
COC(=O)c1c(C(=O)OC)c2ccccn2c1C(=O)c1ccccc1 | -25% | 2 | 11 | -3% | -2% | 10%
CCC1=C[C@@H]2CN(C1)Cc1c([nH]c3ccccc13)[C@@](C(=O)OC)(c1cc3c(cc1OC)N(C)[C@H]1[C@@](O)(C(=O)OC)[C@H](OC(C)=O)[C@]4(CC)C=CCN5CC[C@]31[C@@H]54)C2 | . | . | . | . | 4% | 28µM*
COc1cccc(/C=N/NC(=O)CSc2cccc3cccnc23)c1 | -7% | -94* | -94* | -2% | 31% | -17%
COc1ccc(-c2nc3scc(CCNS(=O)(=O)c4ccc(F)cc4C)n3n2)cc1 | . | . | . | . | -4%[57.1 µM] | -3%[57.1 µM]
COc1ccc(CNC(=O)CSc2nc(-c3ccc(OC)c(OC)c3)cc(C(F)(F)F)n2)cc1 | . | . | . | . | 72% | 17%
O=C(N/N=C/c1ccc([N+](=O)[O-])cc1)c1cccs1 | -4% | -5 | . | 2% | -13% | 2%
